From ChEMBL document CHEMBL3988442, “University of Dundee, Small-Polar-MMV Screening Library” (2021)
Out of some 48,000 compounds screened, about 13,000 (27%) showed an effect of 50% or more. The list shows a part of the results.

Tested on: Wolbachia pipientis
Test: Anti-Wolbachia Cell-Based Screen
Assay type: functional
Parameters: scale not given: in the data most compounds retested in dose-response had high values
Details: 5 µM

SMILES | Percent Effect [%]
CN1CCN(Cc2cnc3n2CCN(C(=O)c2cnccn2)C3)CC1 | -7.558
CC(C)(C)n1ncc(NCCc2ccccc2C(F)(F)F)c(Cl)c1=O | 139.1
COc1cc(CN2CCCCCC2c2cccs2)cc(OC)c1O (configuration not stated) | 139
CC(SCc1cc(Br)cc2cccnc12)C(N)=O (configuration not stated) | -22.01
CCS(=O)(=O)N1CCC(c2nnc(CN3CCOCC3)n2C)CC1 | 4.44
CCCn1ccnc1CN1C[C@@H](CN2CCCCC2)[C@@H](CO)C1 | -0.9532
Cc1cc(-c2cccc3c2CCNC3)cnc1-n1cnnc1 | 3.521
Cn1nc(C2CCCN(C(=O)CO)C2)cc1O (configuration not stated) | -7.33
CC(Cn1ccnc1)NC(=O)N(C)Cc1ccco1 (configuration not stated) | 7.542
CCS(=O)(=O)N1CC[C@]2(C[C@@H](OCC3CC3)CO2)C1 | -6.112
COc1cc(OC)cc(C(=O)N(C)Cc2nnc3ccccn23)c1 | 132.8
Cc1nc(C)c(CC(=O)Nc2nnc(C)s2)c(=O)[nH]1 | -6.123
O=C(c1ccnnc1)N1C[C@@H](OCc2cccnc2)[C@H]2OCCC[C@H]21 | 85.61
CC(C)Cn1cncc1CNC(=O)c1cccc(CC2CCNCC2)c1 | 4.276
CC(C)=CCN1C[C@H]2CC[C@@H]1CN(Cc1coc(C)n1)C2 | -7.778
COCCOC1CCN(C(C(=O)O)c2c(Cl)cccc2OC)CC1 (configuration not stated) | 87.97
c1cncc(N2CCC(c3ccncc3)CC2)c1 | 81.68
COCCn1cnc2ccc(NC(=O)c3ccccn3)cc2c1=O | 106.6
CCS(=O)(=O)NCCNc1cc(-n2cccc2)ncn1 | 9.537
CC1CCc2nc(O)c(C(=O)NCCc3cccs3)cc2C1 (configuration not stated) | -7.543
Cc1cc(N(C)C)nc(C2(C)CCNCC2)n1 | 87.74
CCS(=O)(=O)N1CCOC2(CCCN(c3cccc(C#N)c3)C2)C1 (configuration not stated) | -4.449
Cc1nnc2n1CCN(Cc1csc(CC(=O)N(C)C)n1)C2 | -5.269
Cc1ccc(CN2C[C@@H]3CCCO[C@@H]3[C@H](NC(=O)CC3CC3)C2)s1.O=C(O)C(F)(F)F | 2.329
Cc1nc(NC(=O)NCCCN2CCC(C(N)=O)CC2)sc1C | 92.76
CC(c1cccc(-c2ncccc2F)c1)N(C)C (configuration not stated) | 118.4

SMILES | Percent Effect [%]
CC(C)CN1CCC2(C=C(C(=O)N3CCCC3)c3ccccc32)CC1.O=C(O)C(F)(F)F | 13.87
CC(C)N1CCc2c(c(COc3cncnc3)nn2CC2CC2)C1.O=C(O)C(F)(F)F | -1.489
Cc1n[nH]cc1CNCc1ccnc(OCC(F)(F)F)c1.Cl | -12.37
CCS(=O)(=O)N1C[C@H]2CN(c3cnn(C)c3)C(=O)[C@H]2C1 | -14.71
CCc1ccc(O)c(C(=O)N2CCN(CC(=O)N3CCCCC3)CC2)c1 | -4.126
CC(Cn1ccnc1)NC(=O)NCCc1ccc2c(c1)OCCO2 (configuration not stated) | 0.8239
CCc1ncc2c(n1)CN(CC(=O)Nc1nnc(C)s1)CC2 | -0.5205
Cn1ccnc1CN1CCCN(C(=O)C2(C#N)CCCCC2)CC1 | -11.9
COc1ccc2[nH]cc(C(=O)N3C[C@@H](O)[C@H](N4CCCC4)C3)c2c1 | 103.4
CC(=O)NCCC1CCCCN1C(=O)c1cccc(CCC(C)(C)O)c1 (configuration not stated) | 90.48
CCc1nnc(N[C@H](C)c2cccc(OC)c2)o1 | -47.91
CN(Cc1ccco1)C(=O)CN1CCCC1Cn1cncn1 (configuration not stated) | 107
CCS(=O)(=O)N1CC(=O)N(CCCc2ccccc2)CC(O)C1 (configuration not stated) | 108.2
CN(Cc1cccnc1)C1CC2(CCN(C(=O)c3cnccn3)CC2)C1 | -5.762
CCCn1nc2c(cc1=O)CN(CC1CCCCO1)CC2 (configuration not stated) | -1.903
COCCN1CC2(CCCN(C(=O)CCCc3cccs3)C2)CCC1=O (configuration not stated) | -3.205
CN(C)C(=O)CN1C(=O)CO[C@@H]2CN(c3ccccn3)C[C@H]21.O=C(O)C(F)(F)F | -2.034
COc1ccc(CN2CC[C@H](c3nc4cccc(C(N)=O)c4[nH]3)C2)cc1 | -8.435
Cc1csc(C2CCCN(C(=O)c3ccc(=O)n(C)n3)C2)n1 (configuration not stated) | 3.739
COc1cc(N2C[C@@H]3COC[C@]3(COc3ccccn3)C2)ncn1.O=C(O)C(F)(F)F.O=C(O)C(F)(F)F | 106
CC(C)c1ccc(S(=O)(=O)Cc2nc(N)nc(N(C)C)n2)cc1 | 13.19
COc1ccc(CN2CCn3cc(CNC(=O)CC4CC4)nc3C2)cc1.O=C(O)C(F)(F)F | -3.28
CC(C)c1nnc(CN2CCC3(CC2)Nc2ccccc2NC3=O)o1 | 8.635
COc1ccc(CNC(C)c2cnn(C)c2)cc1OC1CCCC1 (configuration not stated) | 106.9
CC(C)N1C[C@H](O)C[C@H]1c1nc(-c2ccc(OC(F)(F)F)cc2)no1 | -2.832
CC(=O)NC[C@]1(O)CCN(C(=O)c2ccc(C)c(F)c2)C[C@H]1O | 111.8

SMILES | Percent Effect [%]
O=C(c1ccncc1)N1C[C@@H]2CC[C@H](C1)N(C(=O)C1CCCC1)C2 | 23.43
Cc1nccn1CCCNC(=O)C1CCCCN1Cc1ccncc1 (configuration not stated) | -5.862
COC(=O)[C@H]1C[C@@H](O)CCN1S(=O)(=O)c1ccc(F)cc1F | -1.254
CC(C)=CCN1CCC(c2nccn2Cc2cscn2)CC1 | 3.314
CN(Cc1nccn1C)C(=O)C1COCC(=O)N1Cc1ccccc1 (configuration not stated) | -8.994
CC(C)Cc1ncc2c(n1)CN(C(=O)c1ccc(CN3CCCC3)o1)C2 | 8.376
C=C(C)COc1ccc(C(=O)NCCn2c(C)cc(C)nc2=O)cc1 | 3.763
Cc1nc(O)cc(C2CCCN(C(=O)c3cccc(N(C)C)c3)C2)n1 (configuration not stated) | 2.27
O=C(NCc1ccco1)Nc1cccc(S(=O)(=O)C(F)F)c1 | 12.8
CCS(=O)(=O)N1CCC2(CC1)CN(C(=O)N(C)C)Cc1ccccc12 | -41.7
CN(CC(=O)N1CC(C)(C)[C@@](C)(O)C1)Cc1ccncc1 | -6.458
Cc1ccc(CNC2CCc3nc(C(C)C)nn3C2)o1 (configuration not stated) | 110.7
CC(C)(NC(=O)C1CCN(C2CCCCC2)CC1)c1nnc(N)s1 | 3.743
O=C(NCC1CC1)[C@H]1C[C@H]2OCC[C@H]2N(Cc2ccsc2)C1 | -7.335
CC(C)NC(=O)N1CCCCCC1C1CCN(c2ncccn2)CC1 (configuration not stated) | -15.72
Cc1cc2n(n1)CC(CNCCNC(=O)c1ccc(F)cc1)CN2 (configuration not stated) | -2.749
O=S1(=O)C[C@@H]2[C@H](C1)N(S(=O)(=O)N1CCCC1)CCN2Cc1ccccc1 | -24.95
COc1ccc(CNC(=O)CN2CCc3ccccc32)cc1 | 5.049
Cc1ccccc1SC1CCN(C(=O)[C@H]2[C@@H]3CNC[C@@H]32)CC1 | -39.6
Cc1cccc(C)c1NC(=O)CCNC(=O)c1ccoc1 | 6.824
Cc1c(C(=O)N2CCCC(n3nnc4cc(F)ccc43)C2)cnn1C (configuration not stated) | 103.4
O=C(O)C(F)(F)F.O=C(c1cccnc1)N1CCCC2(CCN(c3ccsc3)C2=O)C1 (configuration not stated) | 9.95
CC(O)(CNC(=O)NCc1cccc(-n2cncn2)c1)c1ccco1 (configuration not stated) | 22.01
O=C(COCC1CC1)N1CCSCC1 | -4.058
CC(C)C(=O)N1CCC(NC2CCSCC2)C1 (configuration not stated) | -5.859
CSCC(=O)N1CCCN(c2ccncc2C)CC1 | -12.26

SMILES | Percent Effect [%]
FC(F)(F)COCCN1CCc2cncnc2C1 | -42.17
CS(=O)(=O)N1CC(c2ncn3ccccc23)C1 | 16
CCCS(=O)(=O)N1C[C@@H]2CN(Cc3ccoc3)CCO[C@@H]2C1.O=C(O)C(F)(F)F | 45.1
Cc1cc(CN2CCN(CC(O)c3ccccc3)CC2)no1 (configuration not stated) | -10.98
Cc1ccc2cc(CN(C)Cc3ncc[nH]3)c(=O)[nH]c2c1 | -0.6566
CN(C)CCOCc1nnc2n1CCN(Cc1ccco1)CC2.O=C(O)C(F)(F)F.O=C(O)C(F)(F)F | 99.11
O=C(c1cnc(NCC2CCCO2)c(Cl)c1)N1CCOCC1 (configuration not stated) | 2.383
CS(=O)(=O)CCCN1CCN(C(C#N)c2ccccc2)CC1 (configuration not stated) | 95.09
CC(C)N1CCOCC2(CN(Cc3ccco3)CCO2)C1 (configuration not stated) | -3.394
OCCN1CCN(Cc2coc(-c3ccccc3Cl)n2)CC1 | 6.785
CCN1CCCc2cc(CN3CCc4c(nc(C)[nH]c4=O)C3)ccc21 | 149.4
COc1ccc(-n2ccc(C(=O)NCCN3CCCCCC3)n2)cc1 | 92.28
Cc1ccn2c(=O)cc(CSCC(=O)Nc3nnc(C(C)C)s3)nc2c1 | 111
CS(=O)(=O)N1CCCC(C(=O)Nc2cnn(Cc3ccc(Cl)cc3)c2)C1 (configuration not stated) | 106.8
Cc1ccc(-c2nn(-c3cccc(F)c3)cc2CN(CCO)CCO)o1 | 2.921
Cc1occc1C(=O)N1C[C@@H]2CCCO[C@@H]2[C@H](NS(C)(=O)=O)C1 | 108.4
CCN1CCCc2cc(CN3CCc4nc(C)[nH]c(=O)c4C3)ccc21 | 122.7
CCc1ccc(C(C)NCc2nccn2Cc2ccccc2)o1 (configuration not stated) | -9.423
O=C(c1ccc[nH]1)N1CCO[C@H]2CC(COCc3ccccn3)C[C@@H]21 (some centres not stated) | 10.05
Cc1cc(C(=O)N2CCCC3(CCCN3Cc3cccnc3)C2)[nH]n1 (configuration not stated) | 0.008691
CS(=O)(=O)CCC(=O)NC(c1ccc(F)cc1)C(F)(F)F (configuration not stated) | -10.12
Nc1nccc(NCc2cc3n(n2)CCCN(C(=O)C2CCC2)C3)n1 | -4.748
Cc1ccc(Cc2sc(NC(=O)C(C)S(C)(=O)=O)nc2C)cc1 (configuration not stated) | -9.615
CS(=O)(=O)CCSCc1cccc2cccnc12 | -12.23
